Screens deposited in PubChem BioAssay by The Scripps Research Institute Molecular Screening Center.
A selection: hits, their analogues and other compounds. The true share with any hit is near 2.9%.
rCAG RNA binder: molecules binding r(CAG) RNA repeats. r(CAG) RNA repeat, TO-PRO-1 dye displacement fluorescence. inhibition, % at 3 µM. hit rate 1.3% among 370,000. AID 651821;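 active means inhibition above the plate cutoff, the mean of all test compounds on that plate plus 3 SD, cut at about 35% in these data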;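 further: higher means more dye released from RNA so lower well fluorescence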
PAFAH1B2 FP inh: inhibitors of human PAFAH1B2; recombinant PAFAH1B2, FP-rhodamine activity probe, fluorescence polarization; P68402; inhibition, % at 3.39 µM; hit rate 1.2% among 340,000;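 active means inhibition above the mean of all tested compounds plus 3 SD, cut at about 24% in these data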
Target sequence (P68402 whole entry, looked up): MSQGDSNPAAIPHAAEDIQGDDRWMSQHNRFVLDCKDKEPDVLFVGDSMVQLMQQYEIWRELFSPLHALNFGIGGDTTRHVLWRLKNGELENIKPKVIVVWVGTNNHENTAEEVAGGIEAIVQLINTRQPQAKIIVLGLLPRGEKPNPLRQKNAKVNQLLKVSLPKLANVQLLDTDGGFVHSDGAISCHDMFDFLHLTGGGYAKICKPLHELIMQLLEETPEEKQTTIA
PAFAH2 FP inh: PAFAH2 (human) inhibition. Q99487. recombinant PAFAH2, FP-rhodamine activity probe, fluorescence polarization. inhibition, % at 3.39 µM. hit rate 0.99% among 340,000;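 active means inhibition above the mean over all tested compounds plus 3 SD, cut at about 30% in these data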;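 further: inhibitors block probe labeling of enzyme so polarization drops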
ZTA DNA inh: ZTA (EBV) inhibition in EBNA-1 counter-screen; P03206; ZTA-DNA binding, fluorescence polarization; inhibition, % at 11 µM; hit rate 0.15% among 320,000; AID 2234; in the data active means inhibition above about 33%
EBNA-1 inhibitor: blocks EBNA-1 binding to DNA; EBNA-1 DNA binding, fluorescence polarization; inhibition, % at 14.8 µM; hit rate 0.34% among 300,000; AID 1950; in the data active means inhibition above about 28%
PAFAH1B3 FP inh: inhibitors of human PAFAH1B3; inhibition, % at 3.39 µM; recombinant PAFAH1B3, FP-rhodamine probe, fluorescence polarization; hit rate 0.28% among 340,000;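 active means inhibition above the screen-wide average of all tested compounds plus 3 SD, cut at about 25% in these data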
Target sequence (Q15102 whole entry, looked up): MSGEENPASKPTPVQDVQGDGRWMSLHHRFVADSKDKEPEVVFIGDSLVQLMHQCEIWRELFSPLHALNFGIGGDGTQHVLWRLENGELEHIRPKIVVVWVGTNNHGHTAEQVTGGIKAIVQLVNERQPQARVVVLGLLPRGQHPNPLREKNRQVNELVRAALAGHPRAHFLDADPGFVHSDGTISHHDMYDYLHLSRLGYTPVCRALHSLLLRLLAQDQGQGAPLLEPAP
Hits are given with their value; n = inactive; x = not tested or not shown; + = active, no number; ! = not confirmed by another sample.

SMILES	rCAG RNA binder	PAFAH1B2 FP inh	PAFAH2 FP inh	ZTA DNA inh	EBNA-1 inhibitor	PAFAH1B3 FP inh
O=S(=O)(c1ccc(Br)cc1)N1CCC2(CC1)OCCO2	n	26.7	n	n	n	n
Cc1ccc(C2C(C(=O)c3ccco3)=C(O)C(=O)N2c2nnc(C)s2)cc1 (stereo unspecified)	n	n	n	n	n	n
CCN(CC)CCNC(=O)c1nn(-c2ccc(C)cc2)c(=O)c2c1c1ccccc1n2C	n	n	n	n	n	n
Cc1ccc(CCNC(=O)c2ccc(CS(=O)(=O)Cc3ccccc3F)o2)cc1	n	45.0	n	n	n	n
Cc1ccc(Cl)cc1NC1=C/C(=N\S(=O)(=O)c2cccs2)c2ccccc2C1=O	n	28!	31	n	n	58
COc1nc(OC)nc(N2CCC(C(=O)NCc3ccccc3OC)CC2)n1	n	x	x	x	x	x
CCCCNC(=O)C[C@@H]1C[C@]2(C(=O)OCC)CCC3=C2N(CCC3)C1=O	n	x	x	x	x	x
N#CCC(=O)NNC(=S)NC(=O)C(c1ccccc1)c1ccccc1	n	29.0	n	n	n	n
CC(=O)CC[C@@H]1CC[C@]2(CCCN(C(=O)c3ccco3)C2)O1	n	x	x	x	x	x
O=C1Nc2ccccc2-n2nnnc2C1N1CCc2ccccc2C1 (stereo unspecified)	n	x	x	x	x	x
O=C(Nc1ccccc1C(F)(F)F)NC1(C(=O)N2CCOCC2)CCCCC1	72	n	n	x	x	n
O=C(N1CCCCC1)C1(c2ccccc2)CCCCC1	n	30	n	n	n	n
Cc1ccc(SCC(=O)NCCC2=CCCCC2)cc1	n	50	n	n	n	n
Cc1ccc(C(=O)ON=C2CCN(c3ccc([N+](=O)[O-])cc3)CC2)cc1	n	n	76.7	n	n	n
Cc1cccc(C)c1NC(=O)CSc1nnc(-c2ccco2)c(-c2ccco2)n1	x	n	45.3	n	n	n
CN(C)c1ccc(N=Cc2ccco2)cc1	x	n	n	+	+	n
Cc1ccc(NC2=C/C(=N\S(=O)(=O)c3cccs3)c3ccccc3C2=O)c(C)c1	x	30	34	n	n	65
Cc1cc(NC(=O)CSc2ccc(-c3ccc4c(c3)OCO4)nn2)no1	n	x	x	n	n	x
CC(NC(=O)CSc1ncccc1C(=O)O)C1CC2CCC1C2 (stereo unspecified)	n	29	n	n	n	n
CC1(C)C(=O)Nc2ccccc2N1C(=O)COC(=O)Cc1ccc(Cl)c(Cl)c1	n	28.4	n	x	x	n
O=C(CSc1nc2ccccc2o1)NCC1CCCO1 (stereo unspecified)	n	24	32	n	n	n
C[C@@H](NC(=O)[C@@H]1CCCN1C(=O)[C@@H]1CCCN1)c1ccccc1	n	x	x	x	x	x
CCc1c(-c2cccc(Cl)c2)ncn1Cc1cccc(-c2ccccc2)c1	n	x	x	x	x	x
Cc1ccc(S(=O)(=O)N2CCC(=O)N([C@H](CO)Cc3ccccc3)CC2)cc1	n	x	x	x	x	x
COc1ccc(CCn2c(-c3ccc(C(C)(C)C)cc3)n[nH]c2=S)cc1OC	n	24.7	n	n	n	n
SMILES	rCAG RNA binder	PAFAH1B2 FP inh	PAFAH2 FP inh	ZTA DNA inh	EBNA-1 inhibitor	PAFAH1B3 FP inh
CCc1ccc(S(=O)(=O)/N=C2\C=CC(=O)c3ccccc32)cc1	x	x	x	n	n	x
COCCn1c(Cc2ccccc2)nnc1SCC(=O)NC(C)(C)C	n	n	n	n	n	n
O=C(O)c1cccc(N2C(=O)c3cc([N+](=O)[O-])cc4cc([N+](=O)[O-])cc(c34)C2=O)c1	n	n	n	n	n	34
COc1ccc(C(=O)NCc2ccccc2)cc1S(=O)(=O)N1CCCc2ccccc21	n	n	n	n	n	n
O=C(COC(=O)c1cccc(S(=O)(=O)NCc2ccccc2)c1)Nc1ccccc1OC(F)F	n	n	43.0	n	n	n
O=C(COC(=O)CC1c2ccccc2CCN1S(=O)(=O)c1ccccc1)Nc1ccccc1 (stereo unspecified)	n	n	45	n	n	n
COc1ccccc1Nc1ccc2c(O)cc(S(=O)(=O)O)cc2c1	74.4	34.0	75.4	x	x	75.4
CC(C)CN(C(=O)COC(=O)c1ccccn1)c1c(N)n(Cc2ccccc2)c(=O)[nH]c1=O	n	n	n	n	n	n
Cc1ccc(-n2c(-c3ccc(Cl)cc3)n[nH]c2=S)c(C)c1	n	28.6	n	n	n	n
C=CCN1C(=O)[C@@H](CC(=O)N2CCCC2)[C@]2(C(=O)OCC)CCCCC/C=C/12	n	x	x	x	x	x
Cc1cc(NS(=O)(=O)c2ccc(NC(=S)NC(=O)c3ccc(Cl)cc3Cl)cc2)no1	64.8	n	n	n	n	n
CN(Cc1ccc(F)cc1)C(=O)c1cccc(S(=O)(=O)NCc2ccccc2)c1	n	24.9	n	n	n	n
COc1ccc(C(=O)OCC(=O)NC2CC2)cc1S(=O)(=O)Nc1ccc(C)cc1	n	n	53	n	x	n
O=C(COC(=O)c1ccc(Cl)c(Cl)c1)NC1CCCC1	n	n	58	n	n	n
Cc1oc(-c2cccs2)nc1CN1CCN(C(C)C)C(CCO)C1 (stereo unspecified)	n	n	n	n	n	n
CCCCN(C(=O)c1c(C)[nH]c(C(=O)OCC)c1C)c1ccccc1	n	28	n	n	n	n
COc1cc(C=CC(=O)c2cc(OC)c(OC)c(OC)c2)cc(OC)c1OC	n	n	n	x	x	n
Cc1c(C)c2cc(Cl)c(O)c(CN(C)C)c2oc1=O	n	n	n	n	n	n
CCOC(=O)c1c(C)[nH]c(C)c1S(=O)(=O)N(C)CC(=O)Nc1cccc(C)c1	n	n	n	n	n	n
O=C(O)CCCNc1cc(N2CCC3(CC2)OCCO3)c2noc3c2c1C(=O)c1ccccc1-3	x	x	x	143	93	x
Cc1cccc(NC(=S)N(Cc2ccc(Br)cc2)Cc2ccc(C(=O)O)cc2)c1	n	n	n	n	n	n
Cc1ccc(NC(=O)CN2C(=O)N/C(=C/c3cc(C)n(-c4ccc(C(=O)O)cc4)c3C)C2=O)cc1	37	n	n	x	x	n
Cc1ccc(CNC(=O)Cc2ccc(-n3cccc3)cc2)cc1	n	n	n	n	n	n
